Results on ten sequences are retold here after PMC5700166.

What all share (test): protein-binding microarray (PBM); PBM: ~300 nM protein, 6 mM HEPES pH 7.8, 80 mM KCl, 0.5 mM EDTA, 0.5 mM EGTA, 6% glycerol, 35 ng/ul poly-dIdC, 1% milk, 1 h, room temperature; Ap Aiptasia and Nv Nematostella (sea anemones) / Co Capsaspora / Aq Amphimedon (sponge) / Dm Drosophila / Hu human; RHD is the Rel homology domain; high values mean tight binding
Holding throughout (conditions): dsDNA, one strand shown

The target in one test is T1, GST-Ap-NF-kB RHD (Exaiptasia pallida (Aiptasia), UniProt A0A913YAJ5 2-422).
T1 sequence: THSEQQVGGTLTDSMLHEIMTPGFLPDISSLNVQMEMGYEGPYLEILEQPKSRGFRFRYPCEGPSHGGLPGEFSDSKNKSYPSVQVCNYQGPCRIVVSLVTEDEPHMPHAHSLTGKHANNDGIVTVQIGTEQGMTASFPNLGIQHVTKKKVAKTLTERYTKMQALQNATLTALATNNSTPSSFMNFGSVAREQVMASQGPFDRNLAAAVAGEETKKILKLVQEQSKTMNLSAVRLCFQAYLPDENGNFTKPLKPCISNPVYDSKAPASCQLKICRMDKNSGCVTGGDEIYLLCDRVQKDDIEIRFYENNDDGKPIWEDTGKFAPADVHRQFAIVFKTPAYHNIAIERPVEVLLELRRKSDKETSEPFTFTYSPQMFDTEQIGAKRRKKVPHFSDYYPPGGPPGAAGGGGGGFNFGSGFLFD

Test [1] concerns the target T2, GST-Nv-NF-kB (Cys allele) (Nematostella vectensis, UniProt E5G601 2-411).
T2 sequence: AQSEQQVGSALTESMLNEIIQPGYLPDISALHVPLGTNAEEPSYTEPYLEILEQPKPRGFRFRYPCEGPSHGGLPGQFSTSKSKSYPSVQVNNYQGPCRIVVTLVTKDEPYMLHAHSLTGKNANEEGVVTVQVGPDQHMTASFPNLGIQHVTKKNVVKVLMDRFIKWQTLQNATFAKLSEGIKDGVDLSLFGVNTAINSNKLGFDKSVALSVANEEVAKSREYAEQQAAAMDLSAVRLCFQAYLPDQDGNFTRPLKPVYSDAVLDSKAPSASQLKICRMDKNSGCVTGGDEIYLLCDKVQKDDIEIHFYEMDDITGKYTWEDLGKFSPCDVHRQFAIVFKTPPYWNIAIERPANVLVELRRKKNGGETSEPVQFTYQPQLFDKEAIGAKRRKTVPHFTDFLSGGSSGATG

Test [2] has as its target T3, GST-Nv-NF-kB (Ser allele) (Nematostella vectensis, UniProt A7UNT2 2-411).
T3 sequence: T2 sequence with Q21R, C66S, S207N, E215Q, V217A, E225K, A268E, D399E

For the next test, the target named is T4, GST-Co-NF-kB (Capsaspora owczarzaki, UniProt F1ARL5 200-546).
T4 sequence: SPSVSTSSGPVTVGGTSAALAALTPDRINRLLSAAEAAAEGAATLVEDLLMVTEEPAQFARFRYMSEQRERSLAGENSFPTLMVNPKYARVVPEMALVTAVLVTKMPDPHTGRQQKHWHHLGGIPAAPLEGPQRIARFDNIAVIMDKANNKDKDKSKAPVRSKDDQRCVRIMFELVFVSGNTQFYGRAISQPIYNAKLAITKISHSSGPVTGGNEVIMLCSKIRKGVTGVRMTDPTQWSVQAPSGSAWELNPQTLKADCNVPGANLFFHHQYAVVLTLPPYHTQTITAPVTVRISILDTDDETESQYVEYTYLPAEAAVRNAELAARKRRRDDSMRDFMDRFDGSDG

A further test deals with T5, GST-Dm-Relish (Drosophila melanogaster, UniProt Q94527 99-473).
T5 sequence: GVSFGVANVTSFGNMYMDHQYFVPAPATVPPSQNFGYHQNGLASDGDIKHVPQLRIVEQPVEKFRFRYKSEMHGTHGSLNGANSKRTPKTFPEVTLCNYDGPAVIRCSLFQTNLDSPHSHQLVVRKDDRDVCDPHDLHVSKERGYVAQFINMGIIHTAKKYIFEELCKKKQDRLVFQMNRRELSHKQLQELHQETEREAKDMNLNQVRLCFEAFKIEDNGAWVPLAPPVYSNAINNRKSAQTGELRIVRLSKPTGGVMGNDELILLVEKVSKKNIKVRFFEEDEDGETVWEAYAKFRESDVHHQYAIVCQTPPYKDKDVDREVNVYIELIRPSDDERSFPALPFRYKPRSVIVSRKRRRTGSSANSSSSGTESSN

In the next test the target is T6, GST-Aq-NF-kB (Amphimedon queenslandica, UniProt A9Y5G7 2-389).
T6 sequence: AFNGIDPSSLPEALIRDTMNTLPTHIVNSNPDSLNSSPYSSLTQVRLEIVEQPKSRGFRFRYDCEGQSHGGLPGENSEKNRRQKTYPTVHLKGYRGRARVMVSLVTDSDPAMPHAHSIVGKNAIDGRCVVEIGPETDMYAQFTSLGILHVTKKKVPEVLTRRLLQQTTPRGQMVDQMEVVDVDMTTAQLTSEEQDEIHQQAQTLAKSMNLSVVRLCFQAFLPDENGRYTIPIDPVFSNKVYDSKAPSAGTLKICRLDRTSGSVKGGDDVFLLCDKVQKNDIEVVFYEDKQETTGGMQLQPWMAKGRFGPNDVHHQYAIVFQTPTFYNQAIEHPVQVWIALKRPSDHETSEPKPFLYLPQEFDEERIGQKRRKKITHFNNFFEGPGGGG

The target of the next test is GST-Hu-p50 (Homo sapiens, UniProt P19838 7-356).

Changes are numbered by the printed parent chain.

Sequence of GST-Hu-p50 (P19838 7-356): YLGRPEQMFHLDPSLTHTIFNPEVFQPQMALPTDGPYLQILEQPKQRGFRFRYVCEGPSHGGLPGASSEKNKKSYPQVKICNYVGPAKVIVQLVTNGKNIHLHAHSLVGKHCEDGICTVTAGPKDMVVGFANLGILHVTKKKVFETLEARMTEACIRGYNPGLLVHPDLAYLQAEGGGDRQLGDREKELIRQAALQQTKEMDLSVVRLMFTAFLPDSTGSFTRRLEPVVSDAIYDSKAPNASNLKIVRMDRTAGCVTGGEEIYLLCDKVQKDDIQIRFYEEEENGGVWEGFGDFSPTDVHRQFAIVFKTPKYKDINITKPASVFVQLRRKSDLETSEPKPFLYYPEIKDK

In the case of “CCGATTAACATCAGGGGATTTACTGATGTTAATCGGGTCTTGATTCGCTTGACGCTGCTG”, the binding signal came out at 8.92 z-score with GST-Ap-NF-kB RHD; 9.25 z-score in test [1]; 10.4 z-score in test [2]; 3.45 z-score with GST-Co-NF-kB; 10.5 z-score in the test with GST-Dm-Relish; 7.83 z-score with GST-Aq-NF-kB. The binding signal with GST-Hu-p50 was found to be 7.61 z-score.
Consider “CCGATTAACATCAAAAACCCCCGTGATGTTAATCGGGTCTTGATTCGCTTGACGCTGCTG”, for which the binding signal came out at 9.67 z-score with GST-Ap-NF-kB RHD; 8.8 z-score in test [1]; 8.78 z-score in test [2]; 4.41 z-score with GST-Co-NF-kB; 10.8 z-score with GST-Dm-Relish; 8.35 z-score with GST-Aq-NF-kB. In addition, in the test with GST-Hu-p50, the binding signal is 7.43 z-score.
As for “CCGATTAACATCAGGGAAAACAATGATGTTAATCGGGTCTTGATTCGCTTGACGCTGCTG”, the binding signal was determined as 3.05 z-score with GST-Ap-NF-kB RHD; 4.96 z-score in test [1]; 6.37 z-score in test [2]; 5.48 z-score with GST-Co-NF-kB; 1.47 z-score with GST-Dm-Relish; 3.34 z-score in the test with GST-Aq-NF-kB. Further, the binding signal with GST-Hu-p50 was determined as 3.66 z-score.
With “CCGATTAACATCAGGGGGATACCTGATGTTAATCGGGTCTTGATTCGCTTGACGCTGCTG”, the binding signal with GST-Ap-NF-kB RHD is 7.92 z-score; in test [1] it was 7.48 z-score; in test [2] it was 6.28 z-score; in the test with GST-Co-NF-kB, 6.16 z-score; in the test with GST-Dm-Relish it was 8.18 z-score; with GST-Aq-NF-kB, 8.7 z-score. The sequence also showed a binding signal with GST-Hu-p50 of 5.56 z-score.
For the sequence “CCGATTAACATCAGGGCTGCCCCTGATGTTAATCGGGTCTTGATTCGCTTGACGCTGCTG”, the binding signal was 4.09 z-score with GST-Ap-NF-kB RHD; 3.62 z-score in test [1]; 1.89 z-score in test [2]; 1.21 z-score with GST-Co-NF-kB; 4.09 z-score with GST-Dm-Relish; 6.85 z-score in the test with GST-Aq-NF-kB. The sequence further came in with a binding signal in the test with GST-Hu-p50 of 3.48 z-score.
“CCGATTAACATCAAAAAGTCCCCTGATGTTAATCGGGTCTTGATTCGCTTGACGCTGCTG”: the binding signal was 9.45 z-score with GST-Ap-NF-kB RHD; 10.8 z-score in test [1]; 11.1 z-score in test [2]; 5.57 z-score with GST-Co-NF-kB; 10 z-score with GST-Dm-Relish; 8.93 z-score in the test with GST-Aq-NF-kB. In the test with GST-Hu-p50, this sequence came in with a binding signal of 7.85 z-score.
Regarding “CCGATTAACATCAATAACCCCCATGATGTTAATCGGGTCTTGATTCGCTTGACGCTGCTG”, the binding signal in the test with GST-Ap-NF-kB RHD was 5.5 z-score; in test [1], 4.47 z-score; in test [2], 4.38 z-score; in the test with GST-Co-NF-kB, 2.27 z-score; with GST-Dm-Relish, 5.69 z-score; in the test with GST-Aq-NF-kB, 4.84 z-score. The sequence further showed a binding signal with GST-Hu-p50 of 5.31 z-score.
Take “CCGATTAACATCACAAAAGTCCCTGATGTTAATCGGGTCTTGATTCGCTTGACGCTGCTG”: the binding signal with GST-Ap-NF-kB RHD worked out at 7.21 z-score; in test [1], 9.22 z-score; in test [2] it was 9.85 z-score; in the test with GST-Co-NF-kB, 2.27 z-score; with GST-Dm-Relish, 7.55 z-score; in the test with GST-Aq-NF-kB, 7.54 z-score. The sequence also came in with a binding signal with GST-Hu-p50 of 6.52 z-score.
With “CCGATTAACATCAGGGGTAAATATGATGTTAATCGGGTCTTGATTCGCTTGACGCTGCTG”, the binding signal with GST-Ap-NF-kB RHD was found to be 2.7 z-score; in test [1], 3.39 z-score; in test [2], 3.87 z-score; with GST-Co-NF-kB it was 7.48 z-score; with GST-Dm-Relish, 1.66 z-score; with GST-Aq-NF-kB, 3.06 z-score. Besides, the binding signal with GST-Hu-p50 is 3.84 z-score.
In the case of “CCGATTAACATCAGTTTCCCCCATGATGTTAATCGGGTCTTGATTCGCTTGACGCTGCTG”, the binding signal with GST-Ap-NF-kB RHD is 6.91 z-score; in test [1] it was 6.51 z-score; in test [2] it was 8.2 z-score; in the test with GST-Co-NF-kB it was 10.6 z-score; in the test with GST-Dm-Relish it was 2.94 z-score; in the test with GST-Aq-NF-kB, 5.09 z-score. Further, the binding signal with GST-Hu-p50 worked out at 6.77 z-score.
